High-throughput results (PubChem)
HttQ103 aggreg – mutant huntingtin aggregation inhibition. PC12 HttQ103-GFP aggregates, Acumen cytometry, 40 h. Potency, µM (top dose mostly 46.1 µM), most hits filed as inhibitors. hit rate 1.1% among 220,000. AID 1688; active = well fitted curve in the direction sought with a large enough effect; inconclusive = small, poorly fitted or top-dose-only effect, or another doubt; inactive = no such curve, though single readings can be large; an effect the other way counts as inactive or inconclusive; also: nearly all actives have a fitted effect of over 60% in size
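Using laser scanning cytometry, GFP-positive aggregates were counted after lysis of PC12 cells induced with 100 nM tebufenozide to express HTT exon 1 Q103–GFP. Compounds were tested in titration.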
HTT ATP protect – cytoprotection in Huntington HTT-Q103 PC12 cell model | PC12 HTT-Q103 induced, cytoprotection, ATP luminescence, 40 h | hit rate 0.14% among 230,000 | AID 1471 | Potency, µM (highest dose often 56.4 µM), actives largely listed as activators; active = well fitted curve in the direction sought with a large enough effect; inconclusive = small, poorly fitted or top-dose-only effect, or another doubt; inactive = no such curve, though single readings can be large; an effect the other way counts as inactive or inconclusive; also: nearly all actives have a fitted effect of over 45% in size
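PC12 cells stably carrying ecdysone-inducible Htt exon 1 (Q103)–GFP were induced with 100 nM tebufenozide (final) alongside library compounds in a dose series. Cytoprotection was scored as retained ATP by ATPlite luminescence.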
PNC assembly inh – inhibitors of perinucleolar compartment assembly; PC3M PTB-GFP, PNC prevalence imaging, 16 h; hits give low values; activity change (PNC), negative = inhibition, % at 10 µM; hit rate 3.1% among 140,000;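 active = readout at or below -70, meaning at least 70% loss of cells showing the perinucleolar compartment, a nuclear body marking cancer cells; inconclusive = readout between -30 and a set limit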
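PC3M cells stably expressing PTB-GFP, 750–1000 cells/well, treated 16 h at 37 °C with compound (23 nl of library stock), in duplicate. After paraformaldehyde fixation and Hoechst stain, imaged at 20x; PNC prevalence scored by image analysis.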
ALDH1A1 inh – blocks purified human ALDH1A1 activity; Purified ALDH1A1, NADH fluorescence, propionaldehyde substrate; Potency, µM (series often up to 75.3 µM), actives largely listed as inhibitors; P00352; hit rate 7.3% among 220,000
Target sequence (P00352 whole entry, looked up): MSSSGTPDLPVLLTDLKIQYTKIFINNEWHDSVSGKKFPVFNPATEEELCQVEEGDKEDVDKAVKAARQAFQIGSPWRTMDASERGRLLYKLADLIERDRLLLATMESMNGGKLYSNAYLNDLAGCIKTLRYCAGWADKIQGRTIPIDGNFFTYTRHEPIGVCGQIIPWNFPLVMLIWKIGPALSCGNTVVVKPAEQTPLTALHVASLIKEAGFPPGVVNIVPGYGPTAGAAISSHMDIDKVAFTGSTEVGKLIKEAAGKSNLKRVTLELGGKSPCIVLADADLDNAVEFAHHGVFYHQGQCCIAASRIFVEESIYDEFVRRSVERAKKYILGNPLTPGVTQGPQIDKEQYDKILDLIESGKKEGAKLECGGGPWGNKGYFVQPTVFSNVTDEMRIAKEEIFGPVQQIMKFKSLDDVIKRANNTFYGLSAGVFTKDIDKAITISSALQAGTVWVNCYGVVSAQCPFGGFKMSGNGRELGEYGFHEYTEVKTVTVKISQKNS
HPGD inh – HPGD (human) dehydrogenase inhibition. P15428. purified HPGD, NADH fluorescence kinetic, PGE2 substrate. Potency, µM, most hits filed as inhibitors. hit rate 4.3% among 150,000
Target sequence (P15428 whole entry, looked up): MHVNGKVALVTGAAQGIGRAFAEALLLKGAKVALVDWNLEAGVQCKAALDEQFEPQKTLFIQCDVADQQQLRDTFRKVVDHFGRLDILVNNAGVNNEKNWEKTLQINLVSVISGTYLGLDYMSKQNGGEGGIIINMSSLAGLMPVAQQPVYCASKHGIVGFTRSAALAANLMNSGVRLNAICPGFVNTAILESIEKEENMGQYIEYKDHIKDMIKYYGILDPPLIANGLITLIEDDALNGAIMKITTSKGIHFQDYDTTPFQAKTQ
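20 nM HPGD preincubated 15 min at room temperature with compound in 50 mM Tris-HCl pH 8, 0.01% Tween 20. Started with 1 mM NAD+ and 30 uM prostaglandin E2; NADH fluorescence (360/450 nm) read 5 times over 30-s intervals, last minus first.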
RGS12 GoLoco inh – RGS12 GoLoco-Gai1 interaction inhibition. hit rate 0.44% among 230,000. Potency, µM (series often up to 61.6 µM), hits mostly inhibitors. Gai1:RGS12 GoLoco peptide FP, rhodamine, 10 min; active = well fitted inhibition curve with a large enough effect, not every such curve was filed as active; inactive = no such curve, though single readings can be large or run the other way; also: nearly all actives have a fitted effect of over 30% in size
Of the large screens only hits and unclear results are named; the others gave an inactive call; ! = a repeat was not active. Only some compounds are listed: those with a hit (about 11% of all), similar ones and a draw of the others. Unless noted, calls follow the shape of the dose curve; as a rule, active = well fitted inhibition curve with a large enough effect (not every such curve was filed as active); inconclusive = small, poorly fitted or top-dose-only effect, or another doubt; inactive = no such curve, though single readings can be large or run the other way.

N=C(N)SCCc1ccc(CCSC(=N)N)cc1	none (no result: HttQ103 aggreg, PNC assembly inh)
Cc1ccc(S(=O)(=O)N(C)Cc2ccc(C(=O)NN=C3C4CC5CC(C4)CC3C5)cc2)cc1	ALDH1A1 inh 0.501µM (no result: HPGD inh, RGS12 GoLoco inh)
O=C(Oc1ccccc1)c1cccc2cccc(C(=O)Oc3ccccc3)c12	none (no result: PNC assembly inh, HPGD inh)
CCNc1ncc2nc(-c3ccc(F)cc3)c(=O)n(CCOC)c2n1	ALDH1A1 inh inconclusive (no result: HttQ103 aggreg, PNC assembly inh, HPGD inh)
CCc1ccc(C(=O)NNc2ccc(Cl)cc2)cc1	ALDH1A1 inh inconclusive (no result: PNC assembly inh, HPGD inh)
COc1ccc(C2=CC(c3cc(OC)c(OC)c(OC)c3)NC(=S)N2)cc1 (stereo not given)	none
COCCNC(=O)c1onc(CSc2ccc(C(C)C)cc2)c1C(=O)O	HPGD inh 16µM
COc1ccc(-n2nc3c(c2NC(=O)c2ccc(S(=O)(=O)N4CCOCC4)cc2)CS(=O)C3)cc1 (stereo not given)	ALDH1A1 inh 2.5µM (no result: PNC assembly inh, HPGD inh)
N#Cc1nc(COc2ccc(Cl)cc2)oc1N1CCCCCC1	PNC assembly inh inconclusive, ALDH1A1 inh inconclusive, HPGD inh inconclusive
CC1CCCCC1NCC#CCOc1ccc(Cl)cc1 (stereo not given)	none (no result: PNC assembly inh, HPGD inh)
CC(C)OC(=O)NCCOC(=O)Nc1ccc(Cl)c(Cl)c1	HttQ103 aggreg 7.1µM
Cn1c(C(=O)OCC(=O)NCC2CCCO2)cc2sccc21 (stereo not given)	PNC assembly inh inconclusive, HPGD inh 16µM
COc1ccc(NC(=S)NN(C)C(=S)Nc2ccc(OC)cc2)cc1	PNC assembly inh -114, ALDH1A1 inh inconclusive (no result: HTT ATP protect)
CC(C)[C@H](NS(=O)(=O)c1cccc(Cl)c1)C(=O)OCC(=O)N1CCN(c2ccccc2)CC1	ALDH1A1 inh 2.5µM
Cc1ccc(-c2nc3cc(Cl)ccc3o2)cc1	PNC assembly inh inconclusive, ALDH1A1 inh inconclusive, HPGD inh inconclusive
CCOc1ccc(NC(=S)Nc2ccc3nsnc3c2)cc1	HttQ103 aggreg 3.5µM, ALDH1A1 inh 3.5µM, HPGD inh 28µM (no result: HTT ATP protect)
C=CCSc1nnc(NC(=O)CSc2nc(CCC)cc(=O)[nH]2)s1	HttQ103 aggreg 11.2µM, HPGD inh 20µM
COCC(=O)N(Cc1cc2ccc(C)cc2[nH]c1=O)c1ccc(OC)cc1	none
CC(C)(C)c1csc(NC(=O)c2ccc(Cl)s2)n1	HttQ103 aggreg 8.9µM
C#CCCCO/N=C1/C[C@@H](O)[C@@H](O)[C@@H]2[C@@H]3C(=O)N(Cc4ccccc4)C(=O)[C@H]3CC[C@@H]12	none (no result: HttQ103 aggreg, PNC assembly inh, HPGD inh, RGS12 GoLoco inh)
CSc1nc(-c2ccco2)cc(-c2ccccc2)c1C#N	ALDH1A1 inh inconclusive, HPGD inh inconclusive
O=C(COC(=O)c1ccccc1C(=O)c1ccc(Cl)c([N+](=O)[O-])c1)NC1CC1	HttQ103 aggreg inconclusive (no result: PNC assembly inh, HPGD inh)
S=C(NCc1cccnc1)Nc1ccc(Cl)c(Cl)c1	HttQ103 aggreg inconclusive, ALDH1A1 inh inconclusive, HPGD inh 14.1µM
CN(C)c1ncc2nc(-c3cccc(C#N)c3)c(=O)n(CCC#N)c2n1	ALDH1A1 inh inconclusive (no result: HttQ103 aggreg, PNC assembly inh, HPGD inh)
CC1CC(C)CN(CCCNC(=O)CCNC(=O)Cn2ccc3ccccc3c2=O)C1 (stereo not given)	none
CCCc1nn(C)c(C(=O)Nc2cccc(Cl)c2)c1Cl	none (no result: HTT ATP protect)
Cc1ccc(NC(=O)Cn2cccc2)cc1Cl	ALDH1A1 inh 11µM, HPGD inh 16µM
CC(=O)N1CC[C@@H]2CC(=O)CC[C@@H]21	none (no result: HttQ103 aggreg, HTT ATP protect, PNC assembly inh)
COc1ccc(Oc2ncc3nc(-c4ccccc4)c(=O)n(C4CC4)c3n2)cc1	ALDH1A1 inh inconclusive, HPGD inh inconclusive (no result: HttQ103 aggreg, PNC assembly inh)
COCCOc1nc2c(c(=O)n(C)c(=O)n2C)n1Cc1cccc(OC)c1	HttQ103 aggreg 8.9µM, ALDH1A1 inh inconclusive
Cc1onc(-c2ccccc2)c1C(=O)Nc1cccc(OC(C)C)c1	none
CCOC(=O)c1sc(NC(=O)c2cccc(S(=O)(=O)N3c4ccccc4CC3C)c2)cc1C (stereo not given)	PNC assembly inh -95.0, ALDH1A1 inh inconclusive
O=S(=O)(NCc1ccccc1)c1ccc(S(=O)(=O)N(Cc2ccccn2)Cc2ccco2)cc1	none
Cc1cccc(CSc2ncnc3ccccc23)c1	none (no result: PNC assembly inh, HPGD inh)
COc1cccc(Cn2c(=O)c(-c3ccc(F)cc3)nc3cnc(N(C)C)nc32)c1	ALDH1A1 inh inconclusive (no result: HttQ103 aggreg, PNC assembly inh, HPGD inh)
CCOc1ccc(-n2nc(C(=O)N3CCN(CC)CC3)c3ccccc3c2=O)cc1	PNC assembly inh -85.6
CC(=O)OCCSc1c(-c2ccccc2)c2cc(Cl)ccc2[nH]c1=O	PNC assembly inh inconclusive, ALDH1A1 inh 14.1µM (no result: HPGD inh, RGS12 GoLoco inh)
NC(=O)[C@@H]1CCCN1Cc1ccc2c(c1)OCO2	none (no result: HttQ103 aggreg, PNC assembly inh)
O=C(c1cc2ccccc2oc1=O)N(Cc1cccc(Br)c1)C1CCS(=O)(=O)C1 (stereo not given)	none (no result: PNC assembly inh, HPGD inh)
CCCc1[nH][nH]c(=O)c1C(c1ccc(Br)cc1)C(C#N)C#N (stereo not given)	ALDH1A1 inh inconclusive, HPGD inh 20µM
COc1ccc(NS(=O)(=O)c2cccc(C(=O)NNC(=O)NCCCl)c2)cc1	ALDH1A1 inh inconclusive (no result: PNC assembly inh, HPGD inh)
CCOC(=O)C1(CCc2ccccc2)CCN(C(=O)c2ccoc2)CC1	ALDH1A1 inh 25µM (no result: PNC assembly inh, HPGD inh)
O=C(CN1CCN(Cc2ccc3c(c2)OCO3)CC1)Nc1ccc2c(c1)OCCO2	PNC assembly inh inconclusive
CCN(CC)CCN1C(=O)C(O)=C(C(=O)c2cc3ccccc3o2)C1c1cccnc1 (stereo not given)	none
O=C(Nc1ccc(NC(=O)c2ccco2)nc1)c1cccnc1	PNC assembly inh -100.0
O=[N+]([O-])c1ccc(NC(=S)NCc2ccncc2)cc1	ALDH1A1 inh 11.2µM (no result: PNC assembly inh, HPGD inh)
COCC(=O)NC1CCN(S(=O)(=O)c2ccc(C(=O)O)cc2)CC1	PNC assembly inh -122 (no result: HPGD inh, RGS12 GoLoco inh)
N#CC1=C(SCc2ccccc2)NC(=O)CC1c1ccco1 (stereo not given)	ALDH1A1 inh 22µM
O=C(NCc1ccccn1)C1CCN(Cc2cnn(-c3ccccc3)c2-n2cccc2)CC1	ALDH1A1 inh 25µM
Cc1cc(=O)[nH]c(SCc2nnc(-c3ccccc3)o2)n1	none
CCN(C(=S)Nc1ccccc1F)C1CCCCC1	none
O=C(Oc1ccc(C(=S)N2CCC(O)CC2)cc1)c1ccc(Cl)cc1	none (no result: PNC assembly inh, HPGD inh)
CCOC(=O)c1ccc2c(c1)[nH]c(=S)n2CC	ALDH1A1 inh 25µM (no result: PNC assembly inh, HPGD inh)
OCCC1CN(Cc2ccc3c(c2)CCO3)CCN1Cc1ccc(F)cc1 (stereo not given)	none (no result: PNC assembly inh, HPGD inh)
